# SARS PLpro yeast: qHTS of Yeast-based Assay for SARS-CoV PLP; S. cerevisiae expressing SARS-CoV PLpro, growth rescue; Potency, µM (top dose mostly 32.9 µM), for the others: at the top dose activity, positive = growth rescue, actives largely listed as activators; 330,000 tested, 0.19% active; further: potency means the concentration at half of the fitted maximal effect; 0% is about no effect; nearly all actives have a fitted effect of over 55% in size
# Shiga toxin inh: A qHTS for Small Molecule Inhibitors of Shiga Toxin; Vero cells, Shiga toxin protein synthesis inhibition reporter; inhibition, % at 38.7 µM; 290,000 tested, 9.2% active; AID 2315, 2010; in the data active means inhibition mostly above about 28%, no sharp cut-off; inactive means mostly below about 43%; further: 0% is about no effect
# Pf growth 48h: Primary qHTS for delayed death inhibitors of the malarial parasite plastid, 48 hour incubation. P. falciparum luciferase growth in erythrocytes, 48 h. Potency, µM (doses to about 28.7 µM), without a hit: top-dose activity change, negative = inhibition, most hits filed as inhibitors. 310,000 tested, 5.9% active. AID 504832, 2011; active means well fitted inhibition curve with a large enough effect; inconclusive means small, poorly fitted or top-dose-only effect, or another doubt; inactive means no such curve, though single readings can be large or run the other way; further: potency means the concentration at half of the fitted maximal effect; on the % scale 0 is the no-effect control and ±100 the full control effect
#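 A one-generation exposure of luciferase-tagged malaria parasites in RPMI 1640/Albumax erythrocyte culture, 37 C and 5% CO2. Inhibition is inferred from decreased luminescence after adding detection reagent.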
# NS1 function inh: qHTS Assay for Inhibitors of Influenza NS1 Protein Function. Potency, µM (titrated, usually from 46.1 µM), for the others: at the highest dose activity, positive = more growth. 270,000 tested, 0.4% active. AID 2326, 2010; further: potency means the concentration at half of the fitted maximal effect; actives are rising curves; nearly all actives have a fitted effect of over 50% in size
#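 A cell-based growth assay was used: compounds that relieve NS1-induced slow growth of budding yeast raise OD600. Assay medium was yeast nitrogen base with ammonium sulphate and -URA supplement, pH 6.0, with 2% galactose.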
# Cycloheximide cs: Cycloheximide Counterscreen for Small Molecule Inhibitors of Shiga Toxin; cell reporter, cycloheximide protein synthesis inhibition counterscreen; max response, %; 300,000 tested, 12% active; in the data active means max response mostly above about 13%, no sharp cut-off; inactive means mostly below about 14%; further: read at 38.3 µM for the half of the compounds with a filed dose; 0% is about no effect
# Pf growth 96h: Primary qHTS for delayed death inhibitors of the malarial parasite plastid, 96 hour incubation. Potency, µM (titrated, usually from 28.7 µM), for the others: at the highest dose activity change, negative = inhibition, usual class: inhibitors. P. falciparum luciferase reporter growth, 96 h. 320,000 tested, 6.9% active; active means well fitted inhibition curve with a large enough effect; inconclusive means small, poorly fitted or top-dose-only effect, or another doubt; inactive means no such curve, though single readings can be large or run the other way; further: potency means the concentration at half of the fitted maximal effect; on the % scale 0 is the no-effect control and ±100 the full control effect
#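 Plates of compound plus infected erythrocytes (2% hematocrit, 0.05% parasitemia final) incubate 96 hours, 37 C, 5% CO2. Detection reagent added; reduced luminescence from the parasites' luciferase reporter flags inhibition.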
# Starred values were filed as active, the others as inactive; ? = inconclusive; nt = no result shown; + = active, no number; [ ] = remark or other dose. The list is not random: actives were taken first. Their share in the collection is about 21%. Unless noted, the call rests on the fitted dose curve.
SMILES,SARS PLpro yeast,Shiga toxin inh,Pf growth 48h,NS1 function inh,Cycloheximide cs,Pf growth 96h
CCc1ccc(NC(=O)COc2ccc(F)cc2C(=O)c2cnn(-c3ccccc3)c2)cc1,-3%,+,?,2%,27*,?
CC(NC(N)=O)C(=O)OCC(=O)c1ccc(-c2ccccc2)cc1 (stereo not given),-1%,43*,11%,nt,36*,42%
CN(C)c1ccc(C=Nc2ccccc2C(N)=O)cc1,-7%,39,12%,-108%,26*,30%
c1coc(-c2nn3c(-c4ccco4)nnc3s2)c1,-5%,12,8%,-9%,10*,?
CCCN(C(=O)c1ccc([N+](=O)[O-])c(C)c1)c1c(N)n(Cc2ccccc2)c(=O)[nH]c1=O,3%,nt,17%,nt,nt,0%
COc1ccc(/C=C2\SC(=Nc3ccccc3)NC2=O)cc1,-3%,-5,?,5%,-3,?
O=C(NCCC1=CCCCC1)C1CCN(S(=O)(=O)c2cccc3nsnc23)CC1,3%,-7,?,4%,-3,1.9µM*
COc1ccc(-c2cc(C(=O)OCC(=O)N3CCOCC3)c3ccccc3n2)cc1,-69%,nt,nt,nt,nt,nt
COc1ccc(CNC(=O)C2CCCN(c3nn4c(=O)cc(C)nc4s3)C2)cc1 (stereo not given),0%,-5,-14%,2%,-1,9.3µM*
C=CCn1c(O)c(C(CC)=Nc2ccc(N(C)C)cc2)c(=O)[nH]c1=O,-1%,5,0.66µM*,5%,5,1.7µM*
CC1(C)Cc2c(cnn2-c2ccccc2)C(NC(=O)C2(C(N)=O)CC2)C1 (stereo not given),11%,12,9.3µM*,1%,-3,-7%
COc1ccc(C2c3ccc4ccccc4c3Oc3ncn(CCCO)c(=N)c32)cc1 (stereo not given),-16%,1,5.2µM*,?,-2,?
CN(C)S(=O)(=O)c1ccc(C(=O)Nc2nnc(SCc3ccccc3)s2)cc1,-7%,1,15%,8%,5,49%
CCNC(=S)N1CCN(C(=O)C(Cc2ccccc2)NC(C)=O)CC1 (stereo not given),0%,21,54%,nt,4,10µM*
O=S(=O)(c1ccccc1)N1CCN(c2nc(-c3ccc(F)cc3)nc3cc(Cl)ccc23)CC1,nt,-3,nt,nt,13,nt
O=C(Cn1c(CO)nc2ccccc21)NCCc1ccc(F)cc1,3%,-10,41%,nt,5,15%
COc1cc(C(=O)NC(C)CCc2ccccc2)cc(OC)c1OC (stereo not given),5%,nt,?,2%,-2,?
O=C(O)c1cc(S(=O)(=O)N2CCCCC2)ccc1Cl,1%,-13,43%,13%,1,?
Cc1cc(C)n(-c2nc(NC(C)C)nc(NC(C)C)n2)n1,-10%,-21,3.7µM*,-12%,-4,5%
Nc1ccn([C@H]2O[C@H](CO)[C@@H]3[O][Sn]([c]4ccccc4)([c]4ccccc4)[O][C@H]32)c(=O)n1,nt,nt,nt,-7%,nt,nt
N#CC1C(C#N)N2CCCN2C1c1ccc(Br)cc1 (stereo not given),0%,11,?,10%,-2,-21%
C=CCSc1nnc(NC(=O)c2cn(CC)c3nc(C)ccc3c2=O)s1,-1%,-6,-27%,-3%,3,?
OCC1(CCOc2ccccc2)CCN(C2Cc3ccccc3C2)CC1,0%,-10,8.3µM*,0%,-2,?
COc1cc(C(=O)N/N=C/c2sc(=O)n(-c3ccccc3)c2Cl)cc(OC)c1OC,-24%,16,-18%,-7%,19*,0%
Cc1ccccc1C(=O)NC(=S)N(C)C1CCCCC1,1%,31*,15µM*,-3%,26*,?
SMILES,SARS PLpro yeast,Shiga toxin inh,Pf growth 48h,NS1 function inh,Cycloheximide cs,Pf growth 96h
CC(NC(=O)/C(C#N)=C/c1cn(-c2ccccc2)nc1-c1ccc(F)cc1)c1ccccc1 (stereo not given),11%,-10,?,6%,-6,?
CN(C)c1ccc(N=Nc2ccccc2C(=O)OCC(=O)N(C)c2ccccc2)cc1,-16%,64,13µM*,18%,34*,?
NC(=O)NC(=O)COC(=O)c1ccc2c(c1)C(=O)N(Cc1ccccc1)C2=O,1%,-10,23%,2%,-1,32%
CN1CCN(C(=O)C2CC(c3ccc(F)cc3)=NO2)CC1 (stereo not given),20%,34,nt,19%,15,?
N#C/C(=N\Nc1ccc(S(=O)(=O)N2CCc3ccccc32)cc1)C(N)=S,0%,-3,?,nt,1,?
COc1cc(NS(=O)(=O)c2ccc(NC(=O)COc3ccc(C)cc3C)cc2)nc(OC)n1,-2%,-17,7%,26%,7,0%
O=C(Cc1ccc(Cl)cc1Cl)OCC(=O)N1CCN(C(=O)c2ccco2)CC1,0%,9,26%,nt,10,23%
O=C(Nc1ccc(-c2csc(Nc3cccc(C(F)(F)F)c3)n2)cc1)c1ccccc1,-3%,0,?,11%,-3,?
O=C1C=C(NCCc2ccccc2)C2(CCCCC2)O1,0%,-12,-13%,-1%,1,4%
COc1cccc(-c2nc(CS(=O)(=O)CC(=O)NCCCN3CCc4ccccc4C3)c(C)o2)c1,-1%,-15,?,?,-3,14%
Cc1ccc(C2c3c(C)nn(-c4ccc([N+](=O)[O-])cc4)c3N=C3C(=O)Nc4ccccc4N32)cc1 (stereo not given),0%,-11,?,nt,1,?
COc1ccccc1-c1nnc2sc(COc3ccccc3)nn12,-6%,-9,?,-30%,2,-15%
COc1ccc(OC2C(=O)N(c3cc(C)ccc3C)C2c2ccc(OC)c(OC)c2)cc1 (stereo not given),6%,-13,7.4µM*,5%,-4,20%
COc1ccc(-c2cc(C(F)(F)F)n3ncc(C(=O)O)c3n2)cc1OC,1%,-17,-16%,10%,25*,-16%[5.75 µM]
Cc1cccc2cc(CN(CCN3CCCC3)C(=O)NC3CCCCC3)c(=O)[nH]c12,-8%,-17,4.7µM*,2%,-2,?
COc1ccc(N/C=C\C(=O)c2ccc3ccccc3c2)cc1,5%,24,191%,-4%,29*,-23%
O=C(O)CCC(=O)NNC(=O)c1cccs1,0%,17,8%,5%,18*,34%
CCCCn1c(N)c(N(CCOC)C(=O)c2cc(S(=O)(=O)N3CCCCC3)ccc2C)c(=O)[nH]c1=O,nt,nt,?,nt,nt,5%
Cc1cc(-c2ccco2)n2c(nc3ccccc32)c1C#N,5%,-22,12µM*,3%,-5,69%
C/C(=N\OCC(=O)Nc1c(C)cc(C)cc1C)c1ccc2c(c1)OCCO2,5%,3,-6%,-15%,-3,-11%
COc1cc(NC(=O)c2ccccc2OCc2ccccc2)cc(OC)c1OC,-12%,5,9.3µM*,-76%,-3,-19%
CNC(=O)/C(C#N)=C/c1ccc(-c2ccccc2[N+](=O)[O-])o1,-2%,35,-6%,-8%,36*,20%

# Screens from PubChem.
